Most compounds without a hit are left out; they make up all but 3% or so of the library.
HIF-2a inh – blocks HIF-2a reporter activity. 786-0 RCC cells HIF-2a reporter, luciferase luminescence, overnight. inhibition, % at 18.8 µM. hit rate 0.72% among 360,000;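 active = inhibition of the luminescence signal of 40% or more relative to plate controls, in a single-dose primary screen at 18.75 µM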
Peg3 promoter – inhibitors of Peg3 promoter | HeLa PEG-Prom luciferase reporter, luminescence, overnight | inhibition, % at 20 µM | hit rate 1.7% among 360,000;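 active = inhibition of at least 50% at 20 µM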
TRPM1 prom inh – reduces MITF-dependent TRPM1 promoter luciferase signal; SK-MEL-5 TRPM1 promoter luciferase, 24 h; inhibition, % at 12.5 µM; hit rate 0.83% among 330,000;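 active = mean inhibition across replicates of 60% or more, whatever share of single replicates reaches that level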
KKLEB cytotox – counter-screen for CF NF-kB inhibitors: cytotoxicity | AID 602141 | KKLEB CF airway cells viability, ATPlite luminescence, overnight; active compounds read low; cells stimulated with P. aeruginosa culture filtrate | hit rate 0.36% among 360,000 | activity change (cytotoxicity), % at 5 µM;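 active = corrected activity change at or below -50% at 5 µM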
CF NFkB inh – cystic fibrosis NF-kB activation inhibition. KKLEB NF-kB-GFP reporter, PAF-induced, GFP fluorescence overnight. inhibition, % at 5 µM. hit rate 0.86% among 360,000. AID 588850;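 active = at least 50% inhibition at 5 µM, scaled per plate between neutral and stimulator controls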;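 note: PAF is a Pseudomonas aeruginosa culture filtrate used as stimulus; plate controls were PAF-stimulated DMSO wells for no effect and unstimulated DMSO wells for full effect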
LMP1 NFkB inh – reduces LMP1-driven NF-kappaB luciferase signal. AID 504558. LMP1-induced NF-kappaB luciferase reporter cells, luminescence. inhibition, % at 12.5 µM. hit rate 0.69% among 350,000; in the data active = inhibition above about 41%;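 note: 0% = neutral control wells and 100% = reference inhibitor control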
The depositor's hits bear a star; . = no result shown.

SMILES	HIF-2a inh	Peg3 promoter	TRPM1 prom inh	KKLEB cytotox	CF NFkB inh	LMP1 NFkB inh
CCCCOc1ccc(CSC(=N)N)cc1Cl	-82.4	93.1*	32.1	-1.1	-13.7	-1.7
CCC[C@H]1CN(c2ccc(Br)cc2)C(=O)[C@@H]1CC(=O)Nc1ccc(OC)cc1	-9.5	4.8	.	-4.3	-10.0	13.8
O=C(COc1ccc2ccccc2c1)Nc1cccc(C(=O)Nc2ccccc2C(=O)O)c1	-100.7	-0.9	1.2	1.8	1.6	-5.2
CC(C)(C)OC(=O)NCCCCCNC(=O)c1[nH]cnc1C(=O)Nc1ccccc1	13.5	33.0	1.9	3.7	0.0	18.0
O=C(/C=C/c1ccccc1)Nc1cc(NC(=O)/C=C/c2ccccc2)cc(C(=O)O)c1	18.6	14.0	17.9	15.9	-6.0	7.9
Cc1csc(-c2ccc3cc(Cl)cc(Cl)c3n2)n1	-150.9	-170.9	.	-1.8	5.9	.
Cn1nc(C(F)(F)F)c(-c2ccc(Br)cc2)c1NC(=O)Nc1ccc(F)cc1F	7.0	51.1*	9.4	-13.2	30.9	7.9
CC(/C=C1\SC(=S)N(c2ccc(C(=O)O)cc2)C1=O)=C\c1ccccc1	51.4*	17.1	15.6	0.6	-9.9	3.8
CCNC(=O)C1(C)CCN(C(=O)c2cccc3ccccc23)C1 (stereo not drawn)	1.2	-10.8	.	3.6	0.1	.
c1ccc2c(c1)CCCC2C1=NCCN1 (stereo not drawn)	4.0	3.9	1.1	-12.9	-29.9	79.4*
O=C(Cn1cc(COc2ccc(-n3cccc3)cc2)nn1)NS(=O)(=O)c1ccccc1C(F)(F)F	4.1	-0.3	.	-18.8	20.7	.
O=C(Nc1ccncc1)Nc1cccc(C(F)(F)F)c1	-12.5	20.6	-14.8	-12.6	39.2	10.5
COc1cccc(CNc2nc3cc(-c4ccc(C(=O)N5CCN(C)CC5)cc4)sc3c(=O)n2C)c1	17.8	34.1	.	-6.8	-35.1	.
Cc1cnc(NC(=O)c2sc3ccccc3c2Cl)s1	12.1	7.5	17.8	-53.5*	-26.7	17.4
OC(Cc1cccc(Br)c1)c1ncc(-c2cccc(C(F)(F)F)c2)[nH]1 (stereo not drawn)	-25.6	50.4*	.	-11.2	16.3	.
O=[N+]([O-])c1ccc(O)c(/C=N/NC(=S)Nc2ccc(Cl)cc2Cl)c1	-77.7	11.9	43.4	-7.3	10.1	24.2
COC(=O)[C@@]12C[C@@H](CC(=O)N3CCC(c4ccccc4)CC3)C(=O)N(Cc3ccco3)C1=CCC(C)(C)C2	-2.7	.	.	.	.	.
O=C(Nc1ccc2c(c1)nc1n2CCSC1)c1ccco1	-10.8	-9.2	16.8	-13.8	6.6	45.1*
O=C(NCc1nc(-c2ccc(C(F)(F)F)cc2)no1)Nc1ccc(F)cc1F	11.2	10.2	3.5	6.0	1.7	-10.9
CN(C)c1ccc(-c2nc3ccccc3n2C)cc1	-55.4	20.0	22.7	-49.0	-11.8	49.6*
COc1ccc(S(=O)(=O)N2CCC[C@H]2C(=O)N2CCC[C@H]2C(=O)N[C@@H](C)c2ccccc2)cc1C	-3.2	.	.	.	.	.
CCN1/C(=C/C=C/c2oc3ccc(-c4ccccc4)cc3[n+]2CC)Oc2ccc(-c3ccccc3)cc21	86.5*	83.8*	101.7*	-20.0	-412.3	43.5*
CC(=O)Oc1cccc(N2C(=O)c3cccc4c([N+](=O)[O-])ccc(c34)C2=O)c1	26.3	28.6	22.7	-8.5	35.2	0.9
O=C(CN1C(=O)/C(=C2\SC(=S)N(C3CCS(=O)(=O)C3)C2=O)c2ccccc21)Nc1ccccc1 (stereo not drawn)	4.6	-0.6	12.7	-5.9	52.8*	13.8
CCCS(=O)(=O)NC(=O)C1(C)CCN(C(=O)c2ccccc2OC(C)=O)C1 (stereo not drawn)	11.6	3.5	.	-21.2	9.6	.
SMILES	HIF-2a inh	Peg3 promoter	TRPM1 prom inh	KKLEB cytotox	CF NFkB inh	LMP1 NFkB inh
CC1(C(=O)Nc2cccc3ccccc23)CCN1C(=O)Cc1ccc(Cl)cc1Cl (stereo not drawn)	14.8	33.1	.	-15.3	-1.0	.
CCCCCOc1ccc(Br)cc1CSC(=N)N	15.6	104.5*	39.5	-5.7	24.6	23.3
CCc1c(O)nc(SCC(=O)Nc2ccccc2)n(-c2ccccc2C)c1=O	-0.6	3.0	.	7.5	-22.2	3.7
COc1ccc(CN(C(=O)c2nsc(Cl)c2Cl)C(C(=O)NC2CCCC2)c2ccc(C)cc2)cc1 (stereo not drawn)	18.1	17.3	-4.1	-22.4	13.6	53.7*
COc1ccc(C)cc1-n1nnnc1SCc1nc(N)nc(N(C)C)n1	6.9	16.6	.	7.7	1.9	.
C[C@@H]1Cc2c(O)c(O)cc(O)c2C(=O)O1	10.1	0.0	-3.0	9.8	0.3	-3.4
Nc1nc2ccccc2n1/N=C/c1ccc([N+](=O)[O-])s1	-44.3	26.0	66.1*	-0.8	-4.3	2.3
COc1ccc(-c2cc(C(F)(F)F)nc(S(=O)(=O)CCCC(=O)Nc3cc(C)on3)n2)cc1OC	-54.7	110.9*	41.3	-74.8*	102.3*	-1.3
O=C(O)c1cccc(NC(=O)c2cccc(NC(=O)C3CCCO3)c2)c1 (stereo not drawn)	46.6*	47.6	59.4	0.9	-20.3	9.5
CCCCCCCCCc1nc2sc3c(c2c(=O)n1NC(=O)c1ccccc1[N+](=O)[O-])CC(C)(C)OC3	-0.7	31.3	11.3	-32.9	43.5	-3.5
NC(=O)C1(N2CCCCC2)CCN(C(=O)c2ccc(-n3cnnn3)cc2)CC1	9.1	6.3	-8.2	-8.9	-6.4	64.2*
COc1ccc(CC(N)c2csc(NC(=O)Nc3cccc(C(F)(F)F)c3)n2)cc1 (stereo not drawn)	3.3	96.6*	.	-11.1	3.5	.
Cc1cc(C)c(-c2csc(NC(=O)/C=C/c3cccs3)n2)c(C)c1	-57.9	-13.1	40.3	-61.9*	58.2*	5.7
CN(C)CC1CC/C(=C\c2ccc(O)cc2)C1=O (stereo not drawn)	88.1*	97.8*	.	-0.3	47.0	-36.5
c1cncc(C2SCCCS2)c1	-3.9	9.8	.	-4.4	-13.9	29.2
NC(Cc1ccc(C(F)(F)F)cc1)c1csc(Nc2nncc3ccccc23)n1 (stereo not drawn)	6.4	93.9*	.	-33.2	18.9	.
Cc1ccc(C)c(OCC(O)CN2CCN(CCN3C(=O)c4cccc5cccc(c45)C3=O)CC2)c1 (stereo not drawn)	-9.3	88.6*	-6.7	-23.0	-28.7	-26.8
CCN1CCN(c2ccc(S(=O)(=O)N3CCCCC3)cc2NC(=O)/C=C/c2ccc(OC(F)F)cc2)CC1	-14.2	96.3*	-19.8	-16.6	16.9	3.0
